Test in all cases: DAPPL (digital affinity profiling via proximity ligation, sequencing); 10 mM Tris-HCl pH 7.5, 50 mM NaCl, 1 mM DTT, 4% glycerol, room temperature, 30 min; GST-TFs on glutathione beads, 16-mer random dsDNA library, 0.1% formaldehyde crosslink after washing; high values mean tight binding
One experiment deals with T1, FEV (Homo sapiens, UniProt Q99581 1-238).
T1 sequence: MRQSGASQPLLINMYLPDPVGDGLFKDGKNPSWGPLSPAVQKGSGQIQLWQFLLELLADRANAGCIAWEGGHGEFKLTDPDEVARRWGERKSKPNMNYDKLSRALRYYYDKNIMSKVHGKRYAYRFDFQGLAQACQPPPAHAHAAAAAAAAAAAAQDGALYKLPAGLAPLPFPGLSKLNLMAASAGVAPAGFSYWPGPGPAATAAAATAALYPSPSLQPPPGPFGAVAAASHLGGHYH
As to conditions: protein: recombinant; tags: N-terminal GST; dsDNA, one strand shown. Put shortly: (§1)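 Binding signal is defined as a hexamer's read frequency for one factor over its frequency for the tag-only sample. To obtain reads, GST-fused human transcription factors were expressed in yeast, captured on glutathione beads, barcoded with DNA and pooled with that sample. Pools met 200 nmole of a 16-mer random double-stranded DNA library in Tris/NaCl/DTT/glycerol buffer for 30 min at room temperature before washing, 0.1% formaldehyde crosslinking, proximity ligation (BsaI/T4 ligase, 1 h, 37 °C), PCR and Illumina NextSeq500 sequencing.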

The next experiment concerns the target ETV5 (Homo sapiens, UniProt P41161 1-510). The settings on record: protein: recombinant; tags: N-terminal GST; dsDNA, one strand shown. Put shortly:
as §1

Another experiment addresses HSF1 (Homo sapiens, UniProt Q00613 1-529). The settings on record: protein: recombinant; tags: N-terminal GST; chain copies: 3; dsDNA, one strand shown. Put shortly: as §1
For the next experiment, the target named is T2, SPIC (Homo sapiens, UniProt Q8N5J4 1-248).
T2 sequence: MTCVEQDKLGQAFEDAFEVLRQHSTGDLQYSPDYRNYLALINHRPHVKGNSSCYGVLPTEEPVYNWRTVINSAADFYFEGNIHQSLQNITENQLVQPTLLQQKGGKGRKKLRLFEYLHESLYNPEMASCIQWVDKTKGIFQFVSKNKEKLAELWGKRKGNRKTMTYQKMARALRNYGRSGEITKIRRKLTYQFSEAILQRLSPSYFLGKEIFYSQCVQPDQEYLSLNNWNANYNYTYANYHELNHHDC
As to conditions: protein: recombinant; tags: N-terminal GST; dsDNA, one strand shown. In outline:
as §1

In a further experiment the target is ELF4 (Homo sapiens, UniProt Q99607 1-663). The settings on record: protein: recombinant; tags: N-terminal GST; dsDNA, one strand shown. Put shortly:
as §1

Another experiment addresses T3, ELK4 (Homo sapiens, UniProt P28324-2 1-405).
T3 sequence: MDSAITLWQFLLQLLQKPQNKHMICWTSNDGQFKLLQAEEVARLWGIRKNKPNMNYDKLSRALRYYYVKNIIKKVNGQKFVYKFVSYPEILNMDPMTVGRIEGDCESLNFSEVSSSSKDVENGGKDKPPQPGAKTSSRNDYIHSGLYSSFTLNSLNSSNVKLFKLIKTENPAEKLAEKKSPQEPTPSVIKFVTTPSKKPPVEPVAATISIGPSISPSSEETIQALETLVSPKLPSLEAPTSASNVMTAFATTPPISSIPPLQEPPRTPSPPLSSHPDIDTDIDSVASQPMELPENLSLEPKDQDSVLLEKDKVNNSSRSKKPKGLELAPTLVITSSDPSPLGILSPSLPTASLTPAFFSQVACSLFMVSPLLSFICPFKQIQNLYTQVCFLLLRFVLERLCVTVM
The settings on record: protein: recombinant; tags: N-terminal GST; dsDNA, one strand shown. In outline:
as §1

Another experiment has as its target T4, ETV2 (Homo sapiens, UniProt O00321 1-342).
T4 sequence: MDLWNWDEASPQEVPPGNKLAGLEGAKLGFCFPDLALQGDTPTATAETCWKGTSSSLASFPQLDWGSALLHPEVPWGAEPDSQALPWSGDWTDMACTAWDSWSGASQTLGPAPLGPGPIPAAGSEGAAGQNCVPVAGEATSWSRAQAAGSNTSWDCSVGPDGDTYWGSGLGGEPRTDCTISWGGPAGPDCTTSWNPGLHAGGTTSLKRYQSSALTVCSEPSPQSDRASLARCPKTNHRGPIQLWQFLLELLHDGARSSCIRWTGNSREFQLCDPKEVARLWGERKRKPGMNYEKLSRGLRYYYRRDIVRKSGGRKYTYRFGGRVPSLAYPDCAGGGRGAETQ
The settings on record: protein: recombinant; tags: N-terminal GST; dsDNA, one strand shown. Put shortly:
as §1

The next experiment concerns the target T5, ELF3 (Homo sapiens, UniProt P78545 1-371).
T5 sequence: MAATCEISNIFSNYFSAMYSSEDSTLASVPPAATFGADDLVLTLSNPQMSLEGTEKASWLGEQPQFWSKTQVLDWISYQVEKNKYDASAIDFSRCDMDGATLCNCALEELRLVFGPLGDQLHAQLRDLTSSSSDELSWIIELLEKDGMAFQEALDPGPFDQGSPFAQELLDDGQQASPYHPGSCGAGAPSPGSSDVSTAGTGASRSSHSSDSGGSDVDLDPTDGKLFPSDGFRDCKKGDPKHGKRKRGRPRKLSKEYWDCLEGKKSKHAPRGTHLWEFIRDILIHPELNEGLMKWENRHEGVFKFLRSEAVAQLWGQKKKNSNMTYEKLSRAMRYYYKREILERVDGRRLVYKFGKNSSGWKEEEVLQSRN
As to conditions: protein: recombinant; tags: N-terminal GST; dsDNA, one strand shown. Put shortly:
as §1

Another experiment addresses CRX (Homo sapiens, UniProt O43186 1-299). The settings on record: protein: recombinant; tags: N-terminal GST; dsDNA, one strand shown. Put shortly:
as §1

Another experiment concerns the target ETV1 (Homo sapiens, UniProt P50549 1-477). As to conditions: protein: recombinant; tags: N-terminal GST; dsDNA, one strand shown. Put shortly: as §1
A further experiment has as its target T6, ERF (Homo sapiens, UniProt P50548 1-548).
T6 sequence: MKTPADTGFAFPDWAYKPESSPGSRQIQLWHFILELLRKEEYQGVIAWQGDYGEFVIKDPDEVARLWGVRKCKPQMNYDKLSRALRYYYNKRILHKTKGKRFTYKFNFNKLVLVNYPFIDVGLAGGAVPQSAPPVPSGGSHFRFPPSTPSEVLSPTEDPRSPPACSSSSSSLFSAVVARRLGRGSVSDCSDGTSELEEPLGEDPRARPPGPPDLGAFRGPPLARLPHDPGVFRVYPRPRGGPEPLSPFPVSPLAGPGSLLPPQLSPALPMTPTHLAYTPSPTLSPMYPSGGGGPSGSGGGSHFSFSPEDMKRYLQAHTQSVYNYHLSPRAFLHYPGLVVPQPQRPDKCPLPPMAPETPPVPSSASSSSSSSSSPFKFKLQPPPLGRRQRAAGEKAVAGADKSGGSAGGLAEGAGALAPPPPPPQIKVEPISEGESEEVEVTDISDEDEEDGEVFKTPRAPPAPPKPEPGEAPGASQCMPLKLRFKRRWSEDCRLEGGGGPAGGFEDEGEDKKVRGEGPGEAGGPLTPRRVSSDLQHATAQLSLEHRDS
As to conditions: protein: recombinant; tags: N-terminal GST; dsDNA, one strand shown. In outline:
as §1

Another experiment has as its target T7, ETV3L (Homo sapiens, UniProt Q6ZN32 1-361).
T7 sequence: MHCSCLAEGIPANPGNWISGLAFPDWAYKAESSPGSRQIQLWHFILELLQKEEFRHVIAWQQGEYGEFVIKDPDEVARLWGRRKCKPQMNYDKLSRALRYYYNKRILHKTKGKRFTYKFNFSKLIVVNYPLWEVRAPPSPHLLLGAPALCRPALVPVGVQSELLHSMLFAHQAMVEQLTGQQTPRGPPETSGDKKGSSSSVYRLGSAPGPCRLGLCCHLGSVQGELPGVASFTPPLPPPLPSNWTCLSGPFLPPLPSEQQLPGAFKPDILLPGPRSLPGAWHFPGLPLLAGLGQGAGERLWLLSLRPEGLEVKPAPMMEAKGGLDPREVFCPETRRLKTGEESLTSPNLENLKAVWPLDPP
As to conditions: protein: recombinant; tags: N-terminal GST; dsDNA, one strand shown. In outline:
as §1

For another experiment, the target named is T8, ETS2 (Homo sapiens, UniProt P15036 1-469).
T8 sequence: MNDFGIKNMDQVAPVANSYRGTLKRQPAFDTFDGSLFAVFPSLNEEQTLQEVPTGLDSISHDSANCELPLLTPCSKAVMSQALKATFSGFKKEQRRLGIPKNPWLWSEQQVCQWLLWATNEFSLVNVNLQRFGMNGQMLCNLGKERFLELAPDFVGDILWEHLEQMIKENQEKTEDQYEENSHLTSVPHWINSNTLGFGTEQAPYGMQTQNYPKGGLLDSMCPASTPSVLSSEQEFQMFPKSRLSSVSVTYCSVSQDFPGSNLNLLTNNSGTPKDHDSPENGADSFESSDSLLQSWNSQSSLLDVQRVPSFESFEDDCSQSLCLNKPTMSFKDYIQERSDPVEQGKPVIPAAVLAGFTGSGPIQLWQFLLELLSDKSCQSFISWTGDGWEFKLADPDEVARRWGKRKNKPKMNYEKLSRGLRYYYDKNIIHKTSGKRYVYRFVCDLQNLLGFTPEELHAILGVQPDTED
The settings on record: protein: recombinant; tags: N-terminal GST; dsDNA, one strand shown. Put shortly: as §1

For another experiment, the target named is T9, SPDEF (Homo sapiens, UniProt O95238 1-335).
T9 sequence: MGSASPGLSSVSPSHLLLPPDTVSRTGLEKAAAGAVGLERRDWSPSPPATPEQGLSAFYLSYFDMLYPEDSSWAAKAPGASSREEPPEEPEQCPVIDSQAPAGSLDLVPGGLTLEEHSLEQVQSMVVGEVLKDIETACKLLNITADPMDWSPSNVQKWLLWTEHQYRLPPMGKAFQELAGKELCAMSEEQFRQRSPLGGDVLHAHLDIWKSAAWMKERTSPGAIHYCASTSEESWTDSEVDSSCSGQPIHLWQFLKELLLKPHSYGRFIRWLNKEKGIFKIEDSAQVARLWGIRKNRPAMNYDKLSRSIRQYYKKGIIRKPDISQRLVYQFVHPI
As to conditions: protein: recombinant; tags: N-terminal GST; dsDNA, one strand shown. In outline:
as §1

A further experiment deals with T10, ETV7 (Homo sapiens, UniProt Q9Y603 1-341).
T10 sequence: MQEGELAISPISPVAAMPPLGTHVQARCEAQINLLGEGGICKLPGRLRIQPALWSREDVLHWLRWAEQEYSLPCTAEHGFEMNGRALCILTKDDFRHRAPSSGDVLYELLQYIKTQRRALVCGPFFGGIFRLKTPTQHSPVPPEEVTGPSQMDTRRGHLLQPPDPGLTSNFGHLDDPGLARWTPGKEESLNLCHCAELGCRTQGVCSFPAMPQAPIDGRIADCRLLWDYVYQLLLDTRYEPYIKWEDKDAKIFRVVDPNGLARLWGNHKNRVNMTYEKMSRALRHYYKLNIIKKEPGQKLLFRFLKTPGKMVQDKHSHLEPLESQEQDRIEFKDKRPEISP
The settings on record: protein: recombinant; tags: N-terminal GST; dsDNA, one strand shown. In outline:
as §1

In another experiment the target is T11, ELF5 (Homo sapiens, UniProt Q9UKW6-2 1-255).
T11 sequence: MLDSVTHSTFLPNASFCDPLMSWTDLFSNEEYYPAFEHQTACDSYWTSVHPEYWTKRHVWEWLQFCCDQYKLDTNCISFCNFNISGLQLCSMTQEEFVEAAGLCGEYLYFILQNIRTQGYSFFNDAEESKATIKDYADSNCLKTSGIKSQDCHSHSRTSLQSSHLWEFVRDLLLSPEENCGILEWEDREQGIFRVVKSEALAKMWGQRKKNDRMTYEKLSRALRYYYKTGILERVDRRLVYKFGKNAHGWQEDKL
The settings on record: protein: recombinant; tags: N-terminal GST; dsDNA, one strand shown. In outline: as §1

In a further experiment the target is T12, ETV3 (Homo sapiens, UniProt P41162-2 1-143).
T12 sequence: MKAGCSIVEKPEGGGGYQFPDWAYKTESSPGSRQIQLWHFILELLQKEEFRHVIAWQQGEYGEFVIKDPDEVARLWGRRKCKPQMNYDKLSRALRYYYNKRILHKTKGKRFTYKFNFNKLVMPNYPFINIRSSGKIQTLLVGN
As to conditions: protein: recombinant; tags: N-terminal GST; dsDNA, one strand shown. In outline: as §1

The next experiment has as its target ETV6 (Homo sapiens, UniProt P41212 1-452). The settings on record: protein: recombinant; tags: N-terminal GST; dsDNA, one strand shown. In outline: as §1

Sequence of ELF4 (Q99607 whole entry): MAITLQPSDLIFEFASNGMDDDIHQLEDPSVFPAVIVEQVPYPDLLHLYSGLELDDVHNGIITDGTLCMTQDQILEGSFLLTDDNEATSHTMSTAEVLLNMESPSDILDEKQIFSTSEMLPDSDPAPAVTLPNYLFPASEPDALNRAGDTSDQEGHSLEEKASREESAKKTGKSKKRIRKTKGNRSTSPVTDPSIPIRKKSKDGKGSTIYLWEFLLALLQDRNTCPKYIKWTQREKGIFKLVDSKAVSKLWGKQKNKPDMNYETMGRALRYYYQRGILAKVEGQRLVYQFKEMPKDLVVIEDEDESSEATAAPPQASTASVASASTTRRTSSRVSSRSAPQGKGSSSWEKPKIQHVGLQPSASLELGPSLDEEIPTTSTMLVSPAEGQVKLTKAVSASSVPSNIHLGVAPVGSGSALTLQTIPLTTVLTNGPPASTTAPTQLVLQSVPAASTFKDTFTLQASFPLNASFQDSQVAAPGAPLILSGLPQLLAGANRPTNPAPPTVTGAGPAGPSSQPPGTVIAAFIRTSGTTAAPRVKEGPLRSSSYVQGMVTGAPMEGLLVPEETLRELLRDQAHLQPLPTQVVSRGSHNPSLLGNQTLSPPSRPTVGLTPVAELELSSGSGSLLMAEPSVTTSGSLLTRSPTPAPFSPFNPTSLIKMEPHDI
Sequence of CRX (O43186 whole entry): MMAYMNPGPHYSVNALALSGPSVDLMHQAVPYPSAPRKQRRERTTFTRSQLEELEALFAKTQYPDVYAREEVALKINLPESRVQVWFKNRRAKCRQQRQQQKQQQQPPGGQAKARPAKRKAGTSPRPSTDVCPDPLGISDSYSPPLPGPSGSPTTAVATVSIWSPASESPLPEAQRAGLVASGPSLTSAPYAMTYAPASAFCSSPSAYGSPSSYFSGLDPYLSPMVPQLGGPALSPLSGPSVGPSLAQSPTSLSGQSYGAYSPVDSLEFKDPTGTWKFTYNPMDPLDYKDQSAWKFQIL
Sequence of HSF1 (Q00613 whole entry): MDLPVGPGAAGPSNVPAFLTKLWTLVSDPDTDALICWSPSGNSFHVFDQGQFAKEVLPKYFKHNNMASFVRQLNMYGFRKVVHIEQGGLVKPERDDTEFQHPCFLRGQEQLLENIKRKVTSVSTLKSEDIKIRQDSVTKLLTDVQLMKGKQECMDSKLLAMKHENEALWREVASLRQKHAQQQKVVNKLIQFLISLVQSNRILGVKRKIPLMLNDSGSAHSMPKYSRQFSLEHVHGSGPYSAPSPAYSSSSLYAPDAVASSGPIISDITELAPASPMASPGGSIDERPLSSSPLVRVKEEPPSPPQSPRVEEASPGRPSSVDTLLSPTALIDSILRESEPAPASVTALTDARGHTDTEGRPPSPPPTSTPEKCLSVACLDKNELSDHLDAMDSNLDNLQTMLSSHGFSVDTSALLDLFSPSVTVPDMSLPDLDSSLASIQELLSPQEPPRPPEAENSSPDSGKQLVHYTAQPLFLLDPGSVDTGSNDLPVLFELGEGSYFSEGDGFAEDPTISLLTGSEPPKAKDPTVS
Sequence of ETV1 (P50549 whole entry): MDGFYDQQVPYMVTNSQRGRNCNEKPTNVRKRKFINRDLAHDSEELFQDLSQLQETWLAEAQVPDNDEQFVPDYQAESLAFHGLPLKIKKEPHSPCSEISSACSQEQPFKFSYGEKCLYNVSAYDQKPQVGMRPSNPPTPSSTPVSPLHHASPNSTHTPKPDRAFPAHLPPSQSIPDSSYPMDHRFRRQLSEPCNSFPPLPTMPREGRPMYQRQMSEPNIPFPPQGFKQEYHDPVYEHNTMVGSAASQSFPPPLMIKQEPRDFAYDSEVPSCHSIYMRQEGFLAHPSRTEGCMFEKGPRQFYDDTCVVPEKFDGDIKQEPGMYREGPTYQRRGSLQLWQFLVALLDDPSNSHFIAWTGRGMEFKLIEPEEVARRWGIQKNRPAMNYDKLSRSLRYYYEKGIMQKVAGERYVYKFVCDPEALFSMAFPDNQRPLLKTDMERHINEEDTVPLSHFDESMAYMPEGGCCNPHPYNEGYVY
Sequence of ETV6 (P41212 whole entry): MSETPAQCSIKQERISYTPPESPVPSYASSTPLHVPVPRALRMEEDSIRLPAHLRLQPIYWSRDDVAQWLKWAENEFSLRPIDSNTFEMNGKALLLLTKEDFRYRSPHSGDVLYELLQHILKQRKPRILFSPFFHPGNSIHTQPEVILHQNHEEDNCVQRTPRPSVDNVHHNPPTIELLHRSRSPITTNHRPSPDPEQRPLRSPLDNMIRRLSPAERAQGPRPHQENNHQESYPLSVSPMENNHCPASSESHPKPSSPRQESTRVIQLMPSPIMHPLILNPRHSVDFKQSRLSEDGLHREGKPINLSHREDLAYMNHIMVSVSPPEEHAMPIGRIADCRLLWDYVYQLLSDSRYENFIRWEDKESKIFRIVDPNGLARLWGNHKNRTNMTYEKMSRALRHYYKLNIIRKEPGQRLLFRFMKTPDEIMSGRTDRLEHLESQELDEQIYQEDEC
Sequence of ETV5 (P41161 whole entry): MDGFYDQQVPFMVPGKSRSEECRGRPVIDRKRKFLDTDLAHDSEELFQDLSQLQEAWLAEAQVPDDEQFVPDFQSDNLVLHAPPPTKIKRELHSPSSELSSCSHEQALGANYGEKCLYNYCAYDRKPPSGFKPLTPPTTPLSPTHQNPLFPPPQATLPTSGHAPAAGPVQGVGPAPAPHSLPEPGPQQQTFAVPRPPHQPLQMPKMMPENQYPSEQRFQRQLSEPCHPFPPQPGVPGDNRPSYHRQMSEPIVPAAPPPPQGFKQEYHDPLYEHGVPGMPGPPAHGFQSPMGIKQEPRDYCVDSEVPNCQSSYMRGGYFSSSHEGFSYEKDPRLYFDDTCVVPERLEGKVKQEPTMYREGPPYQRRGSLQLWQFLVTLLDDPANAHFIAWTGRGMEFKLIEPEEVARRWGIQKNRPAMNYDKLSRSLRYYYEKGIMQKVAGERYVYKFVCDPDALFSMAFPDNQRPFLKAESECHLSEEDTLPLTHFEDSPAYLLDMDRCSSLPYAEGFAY

In the case of ATAATA, the binding signal with FEV was 1.17 fold enrichment (6-mer frequency, TF over GST control); with ETV5 it was 1.18 fold enrichment (6-mer frequency, TF over GST control); with HSF1, 1.67 fold enrichment (6-mer frequency, TF over GST control); with SPIC it was 1.21 fold enrichment (6-mer frequency, TF over GST control); with ELF4 it was 1.14 fold enrichment (6-mer frequency, TF over GST control); with ELK4, 1.14 fold enrichment (6-mer frequency, TF over GST control). Moreover, the binding signal with ETV2 is 1.1 fold enrichment (6-mer frequency, TF over GST control); with ELF3 it was 1.15 fold enrichment (6-mer frequency, TF over GST control); with CRX it was 2.14 fold enrichment (6-mer frequency, TF over GST control); in the experiment with ETV1 it was 1.17 fold enrichment (6-mer frequency, TF over GST control); with ERF it was 1.32 fold enrichment (6-mer frequency, TF over GST control); with ETV3L, 1.14 fold enrichment (6-mer frequency, TF over GST control). Further, the binding signal was 1.2 fold enrichment (6-mer frequency, TF over GST control) with ETS2; 1.15 fold enrichment (6-mer frequency, TF over GST control) in the experiment with SPDEF; 1.14 fold enrichment (6-mer frequency, TF over GST control) with ETV7; 1.17 fold enrichment (6-mer frequency, TF over GST control) with ELF5; 1.2 fold enrichment (6-mer frequency, TF over GST control) in the experiment with ETV3; 1.2 fold enrichment (6-mer frequency, TF over GST control) with ETV6.

(Values after paper PMC7862700, “An all-to-all approach to the identification of sequence-specific readers for epigenetic DNA modifications on cytosine”.)
